Results filed as inconclusive are left out. The source made the active and inactive calls. Calls follow the shape of the dose curve; as a rule, active = well fitted cell-killing curve with a large enough effect; inconclusive = small, poorly fitted or top-dose-only effect, or effect the other way; inactive = no such curve, though single readings can be large or run the other way.
Experiments:
[1] = Quantitative High-Throughput drug screen in 47 multiple myeloma cell lines against the NCATS MIPE library collection: OCIMY7_PLB cell viability assay (AID 1918987); details: OCI-MY7 myeloma viability, CellTiter-Glo ATP, 48 h; viability (% of DMSO): at 45.8 µM (top of the series); also: nearly all actives have a fitted effect of over 65% in size
Outline: (§1)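 qHTS format: cells plated (500/well), pin-dosed with MIPE 4.0 compounds, kept 48 h at 37 °C. Readout was CellTiter-Glo luminescence, median RLU.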

[2] = Quantitative High-Throughput drug screen in 47 multiple myeloma cell lines against the NCATS MIPE library collection: XG6_PLB cell viability assay (AID 1919865); also: nearly all actives have a fitted effect of over 40% in size
Outline: as §1

[3] = Quantitative High-Throughput drug screen in 47 multiple myeloma cell lines against the NCATS MIPE library collection: VP6_DJ cell viability assay (AID 1919867); also: nearly all actives have a fitted effect of over 40% in size;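 as to viability (% of DMSO): 100% = DMSO-only wells and 0% = wells with media alone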
Outline: as §1

[4] = Quantitative High-Throughput drug screen in 47 multiple myeloma cell lines against the NCATS MIPE library collection: SKMM1_PLB cell viability assay (AID 1919863); details: SKMM1 myeloma viability, CellTiter-Glo ATP, 48 h; viability: stronger effect = lower value; also: nearly all actives have a fitted effect of over 35% in size
Outline: as §1

[5] = Quantitative High-Throughput drug screen in 47 multiple myeloma cell lines against the NCATS MIPE library collection: UTMC2_PLB cell viability assay (AID 1919868); details: CellTiter-Glo ATP luminescence, 48 h; viability (% of DMSO control): at 45.8 µM (top of the series); also: nearly all actives have a fitted effect of over 55% in size;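 as to viability (% of DMSO control): 100% = DMSO-only wells and 0% = media-only wells without cells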
Outline: as §1

[6] = Quantitative High-Throughput drug screen in 47 multiple myeloma cell lines against the NCATS MIPE library collection: XG1_PLB cell viability assay (AID 1919866); also: nearly all actives have a fitted effect of over 35% in size
Outline: as §1

[7] = Quantitative High-Throughput drug screen in 47 multiple myeloma cell lines against the NCATS MIPE library collection: PE2_PLB cell viability assay (AID 1919869); also: nearly all actives have a fitted effect of over 35% in size
Outline: as §1

[8] = Quantitative High-Throughput drug screen in 47 multiple myeloma cell lines against the NCATS MIPE library collection: OPM1_PLB cell viability assay (AID 1918989); also: nearly all actives have a fitted effect of over 40% in size
Outline: as §1

[9] = Quantitative High-Throughput drug screen in 47 multiple myeloma cell lines against the NCATS MIPE library collection: U266_ATCC cell viability assay (AID 1919864); also: nearly all actives have a fitted effect of over 35% in size;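 as to viability (% of DMSO control): 0% = media-only wells without cells and 100% = DMSO-only wells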
Outline: as §1

[10] = Quantitative High-Throughput drug screen in 47 multiple myeloma cell lines against the NCATS MIPE library collection: OCIMY5_PLB cell viability assay (AID 1918988); also: nearly all actives have a fitted effect of over 65% in size
Outline: as §1
Potency is read from the fitted curve at half-maximal effect.

COc1ccc(Cn2ccc3ccc(C(=O)NO)cc32)cc1
active: Potency [1] 9.35 µM | Potency [2] 14.8 µM | Potency [3] 9.35 µM

CSc1cccc(Nc2ncc3cc(-c4c(Cl)cccc4Cl)c(=O)n(C)c3n2)c1
active: Potency [1] 0.0935 µM | Potency [4] 1.87 µM | Potency [2] 0.118 µM | Potency [3] 0.118 µM | Potency [5] 0.0166 µM

CCOC(=O)[C@@H](N)CCC(=O)N[C@@H](CSCc1ccccc1)C(=O)N[C@@H](C(=O)OCC)c1ccccc1
active: Potency [1] 23.5 µM | Potency [2] 11.8 µM | Potency [6] 23.5 µM | Potency [5] 23.5 µM | Potency [7] 20.9 µM

NC(=O)c1ncn([C@@H]2O[C@H](CO)[C@@H](O)[C@@H]2O)n1
inactive: Potency [1] | Potency [8] | Potency [2] | Potency [6] | Potency [7]

COC(=O)[C@H](c1ccccc1Cl)N1CCc2sccc2C1
inactive: Potency [2] | Potency [6] | Potency [5] | Potency [7]
active: Potency [1] 20.9 µM

c1cc(OCCN2CCCCC2)cc(-c2n[nH]c3ccc(-c4ncn[nH]4)cc23)c1
active: Potency [1] 5.26 µM | Potency [9] 18.7 µM | Potency [2] 5.26 µM | Potency [6] 8.33 µM | Potency [3] 11.8 µM | Potency [7] 10.5 µM

CCOC(=O)[C@H]1O[C@H]1C(=O)N[C@@H](CC(C)C)C(=O)NCCC(C)C
inactive: Potency [1] | Potency [7]
active: Potency [9] 10.5 µM | Potency [2] 6.62 µM

Cc1ccccc1C(C(=O)NC1CCCCC1)N(C(=O)CNc1ccc(C#N)cc1)c1cccc(F)c1 (centres undefined)
inactive: Potency [1] | Potency [8] | Potency [2] | Potency [3] | Potency [7]

CC(C)=CCCC(C)=CCCC(C)=CCCC(C)=CCCC(C)=CCCC(C)=CCCC(C)=CCCC(C)=CCCC(C)=CCO
inactive: Potency [1] | Potency [8] | Potency [2] | Potency [6] | Potency [5] | Potency [7]

O=C1Nc2ccc(I)cc2C1=Cc1cc(Br)c(O)c(Br)c1
inactive: Potency [9] | Potency [2]
active: Potency [10] 8.33 µM | Potency [8] 10.5 µM | Potency [4] 18.7 µM | Potency [6] 20.9 µM | Potency [7] 14.8 µM

CC1CNc2c(cccc2S(=O)(=O)N[C@@H](CCCN=C(N)N)C(=O)N2CC[C@@H](C)C[C@@H]2C(=O)O)C1 (some centres undefined)
inactive: Potency [1] | Potency [9] | Potency [6] | Potency [3] | Potency [5] | Potency [7]
active: Potency [2] 5.9 µM

CN(C)CCOc1ccc(-c2nc(-c3ccc4c(c3)CCC4=NO)c(-c3ccncc3)[nH]2)cc1
active: Potency [10] 23.5 µM | Potency [8] 16.6 µM | Potency [4] 20.9 µM | Potency [9] 26.4 µM | Potency [2] 16.6 µM | Potency [6] 18.7 µM | Potency [3] 18.7 µM | Potency [7] 16.6 µM

COC1CCC(C(=O)c2ccc3nc4c(cc3c2)CCCO4)CC1 (centres undefined)
active: Potency [10] 26.4 µM | Potency [8] 14.8 µM | Potency [4] 26.4 µM | Potency [9] 18.7 µM | Potency [2] 16.6 µM | Potency [6] 14.8 µM | Potency [3] 13.2 µM | Potency [7] 18.7 µM

Cc1cc(-c2ncc(CC(=O)Nc3ccc(-c4cnccn4)cn3)cc2C)ccn1
inactive: viability [4] 117%
active: Potency [10] 11.8 µM | Potency [8] 8.33 µM | Potency [9] 20.9 µM | Potency [2] 14.8 µM | Potency [6] 16.6 µM | Potency [3] 18.7 µM | Potency [7] 18.7 µM

C[C@@H](NC(=O)c1ncnc(N)c1Cl)c1ncc(C(=O)Nc2cc(C(F)(F)F)c(Cl)cn2)s1
active: Potency [1] 7.43 µM | Potency [4] 16.6 µM | Potency [9] 26.4 µM | Potency [6] 10.5 µM | Potency [3] 20.9 µM

Oc1ccc(C=Cc2cc(O)cc(O)c2)cc1
active: Potency [10] 13.2 µM
inactive: Potency [8]

CC[C@]1(O)C[C@H]2CN(CCC3=c4ccccc4=N[C]3[C@@](C(=O)OC)(c3cc4c(cc3OC)N(C)[C@H]3[C@@](O)(C(N)=O)[C@H](O)[C@]5(CC)C=CCN6CC[C@]43[C@@H]65)C2)C1
inactive: Potency [2]
active: Potency [1] 0.0662 µM | Potency [4] 0.0148 µM | Potency [9] 0.0935 µM | Potency [5] 0.0053 µM

O=C(Nc1cccc(C(F)(F)F)c1)Nc1cc(S(=O)(=O)NC2CC2)ccc1-c1ccsc1
active: Potency [1] 18.7 µM | Potency [8] 26.4 µM | Potency [2] 23.5 µM | Potency [5] 18.7 µM | Potency [7] 26.4 µM

O=C(CCCN1CCN(c2ccc(F)cc2)CC1)NC1c2ccccc2CSc2ccccc21 (centres undefined)
active: Potency [10] 16.6 µM | Potency [8] 10.5 µM | Potency [4] 5.9 µM | Potency [9] 20.9 µM | Potency [2] 14.8 µM | Potency [6] 11.8 µM | Potency [3] 7.43 µM | Potency [7] 13.2 µM

CC(NCCc1ccc(O)cc1)C(O)c1ccc(O)cc1 (centres undefined)
inactive: Potency [8] | viability [4] 131% | Potency [9] | Potency [2] | Potency [6] | Potency [7]
active: Potency [10] 0.132 µM
